Test results reported in PubChem BioAssay (EPA / NIEHS).
Where “and” joins values, the source holds several entries; their conditions need not be identical. Equal entries are not always repeated. Inconclusive results are not listed. Some compounds were tested as several samples or in several runs, with calls that do not always agree. Calls of active or inactive are those of the source. How the source made its calls: active means hit-call score of the fitted dose curve at least 0.9, where 1 is the maximum; inconclusive means response in the unintended direction; inactive means score below 0.9.

Assay: TOX21_p53_BLA_p3_viability: Viability Assessment in the Tox21 HCT-116 p53 Agonism Beta-lactamase Assay, Phase 3 (AID 2283593);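 further: cells exposed to compound for 16 h before reading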
Source text: TOX21_p53_BLA_p3 is a cell-based, single-readout assay that uses HCT116, a human intestinal cell line, […] in a 1536-well plate.TOX21_p53_BLA_p3_viability is an assay readout measuring cellular ATP content and detected with CellTiter-Glo Luciferase-coupled ATP quantitation.TOX21_p53_BLA_p3_viability used a type of viability reporter where loss-of-signal activity can be used to understand changes in the cell viability. Furthermore, this assay endpoint can be referred to as a secondary readout, because this assay has produced multiple assay endpoints where this one serves a viability function. To generalize the intended target to other relatable targets, this assay endpoint is annotated to the cell cycle intended target family, where the subfamily is cytotoxicity.
Thawing Method: Place 14 mL of pre-warmed thaw medium into a 15 mL of conical tub. Remove the vial of cells to be thawed from liquid nitrogen and thaw rapidly by placing at 37C in a water bath with gentle agitation for 1-2 minutes. Decontaminate the vial by wiping with 70% ethanol before opening in a biological safety cabinet. Transfer the vial contents drop-wise into 14 mL of thaw medium in a sterile 15-mL conical tub. Centrifuge cells at 900 rpm for 4 minutes and resuspend in thaw medium. Transfer contents to the T75 tissue culture flask containing Thaw Medium and place flask in a humidified 37C/5% CO2 incubator. Switch to growth medium at first passage.Propagation Method: Aspirate medium, rinse once in DPBS, add 0.25% Trypsin/EDTA and swirl to coat the cell evenly. Add an equal volume of Growth Medium to inactivate Trypsin after 2-3 minutes incubation at 37C. Centrifuge cells at 900 rpm for 4 minutes and resuspend in growth medium. Cell should be passage or fed at least twice a week.Assay Protocol: Harvest cells from culture in growth medium and resuspend in assay medium. 2.2 Dispense 4000 cells/5 uL/well into 1536-well black/clear bottom plates using a Multidrop dispenser. After the cells were incubated at 37C for 5 hours, 23 nL of compounds dissolved in DMSO were transferred to the assay plate by a PinTool resulting in a 217-fold dilution. Incubate the plates for 16 hours at 37C, 5% CO2. Add 1 uL of 6X LiveBLAzer FRET B/G (CCF4-AM) Substrate Mixture to each well using a BioRAPTR dispenser and incubate the plates at room temperature for 2 hours. Measure fluorescence intensity at 460 and 530 nm emission and 405 nm excitation by an Envision detector. Data is expressed as the ratio of 460nm/530nm emissions. Add 4 uL of Cell-titer Glo to each well using BioRAPTR and incubate the plates at room temperature for […]. For cell viability readout that measures cytotoxicity, 4 ul/well of CellTiter-Glo reagent was added into the assay plates using a Flying Reagent Dispenser. After 30 min incubation at room temperature, the luminescence intensity in the plates was measured using a ViewLux plate reader.

| SMILES | outcome | AC50 |
| --- | --- | --- |
| O=C1c2ccccc2C(=O)N1CCc1noc(-c2ccc(CN3CCCCCC3)s2)n1 | inactive | – |
| CN(C)C(=O)C1(N2CCCCC2)CCN(CC[C@@]2(c3ccc(Cl)c(Cl)c3)CN(C(=O)c3ccccc3)CCO2)CC1 | – | 70.5 µM (active) |
| Cc1c2ccccc2c(C)c2c1ccc1ccccc12 | inactive | 61.5 µM (active) |
| Cc1ncc(CO)c(CO)c1O | inactive | – |
| CCCCCCCCN(C)CCCCCCCC | inactive | – |
| CCN(CC)C(=O)c1cc(S(=O)(=O)Cc2ccccc2)c(N2CCC(c3ccccc3)CC2)cc1N(CC)CCN(C)C | inactive | 30.3 µM (active) |
| Cc1cccc2ccccc12 | inactive | – |
| O=c1[nH]sc2ccccc12 | inactive | – |
| CCCCCCCCCCCC[N+](C)(C)C | inactive | 85.3 µM (active) |
| O=C1CCC(C2CCCCC2)CC1 | inactive | – |
| O=c1c(-c2ccc(O)cc2)coc2cc(O)cc(O)c12 | inactive | – |
| CC1=CC(=O)/C(=C(/C)O)C(=O)O1 | inactive | – |
| CCCCCCCC[Si](OCC)(OCC)OCC | inactive | – |
| O=C(O)Cn1c(=O)n(Cc2ccc(Br)cc2F)c(=O)c2ccc(Cl)cc21 | inactive | – |
| CCCCOC(=O)c1ccc(O)cc1 | inactive | – |
| CC(O)CC(C)(C)O (stereo not given) | inactive | – |
| CO[C@H]1/C=C/O[C@@]2(C)Oc3c(C)c(O)c4c(O)c(c(/C=N/N5CCN(C)CC5)c(O)c4c3C2=O)NC(=O)/C(C)=C\C=C\[C@H](C)[C@H](O)[C@@H](C)[C@@H](O)[C@@H](C)[C@H](OC(C)=O)[C@@H]1C | inactive | – |
| CN(C)c1ccc(C(=C2C=CC(=[N+](C)C)C=C2)c2ccc(N(C)C)cc2)cc1 | – | 56.6 µM (active) and 17.3 µM (active) and 20.4 µM (active) |

| SMILES | outcome | AC50 |
| --- | --- | --- |
| CC1(C)NC(=O)N(c2ccc([N+](=O)[O-])c(C(F)(F)F)c2)C1=O | inactive | – |
| c1ccc2n[nH]nc2c1 | inactive | – |
| CCCCCCCCOC(=O)c1cc(O)c(O)c(O)c1 | – | 67.9 µM (active) |
| CCOC(=O)O[C@H](C)OC(=O)c1ccc2c(c1)cc(C(=O)NC1CCN(C(C)C)CC1)n2Cc1cc(-c2ccc(Cl)s2)on1 | – | 55.8 µM (active) |
| NC(=O)c1nc(-c2cccc(-c3cc(F)ccc3OCC(F)(F)C(F)(F)F)c2)n[nH]1 | – | 74 µM (active) |
| O=C=NCCCCCCN=C=O | inactive | – |
| CCCCCCCCCCCCO | inactive | – |
| COc1cc(C(=O)NC2CCN(C)CC2)ccc1Nc1ncc2c(n1)N(C1CCCC1)CC(F)(F)C(=O)N2C | – | 55.2 µM (active) |
| c1ccc2ccccc2c1 | inactive | – |
| Cc1cc2c(cc1C(F)(F)F)N(C(=O)Nc1ccc(Oc3cccnc3C)nc1)CC2 | inactive | – |
| Cc1ccc2oc(CN(Cc3ccccc3)C(=O)Nc3c(F)cc(F)cc3F)c(-c3ccc(Cl)cc3)c2c1 | inactive | – |
| CCN(Cc1cccnc1)C(=O)c1cccc(Cl)c1[C@]1(C)C(=O)N(Cc2ccc(OC)cc2OC)c2ccc(Cl)cc21 | inactive | – |
| CN(C[C@@H](CC[N+]12CCC(C3CCCCC3)(CC1)CC2)c1ccc(Cl)c(Cl)c1)C(=O)c1cc(C(F)(F)F)cc(C(F)(F)F)c1 | – | 58.7 µM (active) |
| Clc1ccccc1C(c1ccccc1)(c1ccccc1)n1ccnc1 | inactive | 81.9 µM (active) |
| CC(C)(C)c1csc(-c2cc3cc(OCc4ccccc4CC(=O)O)ccc3o2)n1 | – | 46.1 µM (active) |
| CCO[Si](CCCNC(N)=O)(OCC)OCC | inactive | – |
| c1ccc(C[n+]2cccc3ccccc32)cc1 | inactive | – |
| O=C1O[C@H]([C@@H](O)CO)C(O)=C1O | inactive | – |
